Experimental data: PubChem BioAssay AID651638 (Johns Hopkins Ion Channel Center, 2012)
In all, about 2,400 compounds went through this assay and about 2,400 (100%) were called active.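 How the source made its calls: active means ratio percent of control, averaged over triplicates, above buffer control mean plus 5 SD (cut at about 64% in these data); inactive means the rest.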 The set was probably picked from earlier hits. Not all results are given here.

Each compound was assayed against Potassium channel subfamily K member 3 (Homo sapiens) (UniProt O14649) (assay: TASK1 potassium channel blockade, triplicate retest – CHO cells, FluxOR thallium flux, confirmation (AID 651638;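 further: ratio is the fluorescence rise from min to max over baseline after thallium stimulus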)). Conditions: CHO-KCNK3 thallium flux, FluxOR fluorescence; at 10 µM; hits give high values; 0% buffer, 100% carvedilol maximal block.
Potassium channel subfamily K member 3 (Homo sapiens), sequence (O14649 whole entry, looked up): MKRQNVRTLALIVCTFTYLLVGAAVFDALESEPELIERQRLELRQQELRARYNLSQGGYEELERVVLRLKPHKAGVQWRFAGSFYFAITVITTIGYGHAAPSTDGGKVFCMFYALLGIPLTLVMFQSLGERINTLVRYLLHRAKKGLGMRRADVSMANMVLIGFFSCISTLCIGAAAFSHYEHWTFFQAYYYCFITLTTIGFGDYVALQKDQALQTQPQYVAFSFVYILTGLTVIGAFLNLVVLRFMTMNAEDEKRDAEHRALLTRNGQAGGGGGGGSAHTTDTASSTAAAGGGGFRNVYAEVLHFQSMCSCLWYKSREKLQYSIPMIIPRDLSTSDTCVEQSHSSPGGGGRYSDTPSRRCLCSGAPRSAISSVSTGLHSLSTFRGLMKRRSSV
With CC(NCc1cccs1)C(=O)Nc1cc(Cl)cc(Cl)c1 (configuration not stated) the ratio percent of control was 96.3% (active). CSc1nccc(NC(=O)c2ccc(C(C)(C)C)cc2)n1 was tested, and the ratio percent of control was 116% (active). N#Cc1ccc(S(=O)(=O)NCC(=O)OCC(=O)NCCc2ccccc2)cc1 was tested, and the ratio percent of control was 63% (active). COc1ccccc1NC(=O)CSc1nc2sc(C)c(C)c2c(=O)n1Cc1ccco1 was tested, and the ratio percent of control was 108% (active). With CCN(CC)CCN(C(=O)c1cc(Cl)sc1Cl)c1nc2cc3c(cc2s1)OCO3 the ratio percent of control was 121% (active). In the case of C=CCc1cc(S(=O)(=O)c2ccc(O)c(CC=C)c2)ccc1O, the ratio percent of control is reported as 106% (active). In the case of Cc1nc(N2CCN(c3ccccn3)CC2)c2c(C)c(C(=O)Nc3ccc(F)c(Cl)c3)sc2n1, the ratio percent of control is reported as 129% (active). For O=C(Nc1cccc(S(=O)(=O)Nc2ccc(Cl)cc2)c1)c1ccc2c(c1)OCCO2, the ratio percent of control was 105% (active). O=C(CNCCC1=CCCCC1)Nc1ccccc1N1CCCCCC1 was tested, and the ratio percent of control was 113% (active). With N#Cc1nc(Cc2cccc3ccccc23)oc1NCc1ccc2c(c1)OCO2 the ratio percent of control was 96% (active). C=CCN(N=Nc1cccc([N+](=O)[O-])c1)c1cccc([N+](=O)[O-])c1 was tested, and the ratio percent of control was 109% (active). Cc1ccc(NC(=O)c2cc([N+](=O)[O-])ccc2Cl)c(O)c1 was tested, and the ratio percent of control was 119% (active). In the case of CC[n+]1cc(C)ccc1/C=C/c1ccc(N(C)C)cc1, the ratio percent of control is reported as 143% (active). CC(=O)N(C1=C(Cl)C(=O)c2ccccc2C1=O)c1ccc(C(=O)O)cc1 was tested, and the ratio percent of control was 136% (active). For COc1cccc(/C=N/Nc2cc(C)nc(-c3ccccc3O)n2)c1O, the ratio percent of control was 134% (active). In the case of COc1cccc(CN(C)CC(O)COC(c2ccccc2)c2ccccc2C)c1 (configuration not stated), the ratio percent of control is reported as 110% (active). With O=C(c1cc(-c2ccc(O)cc2)on1)N1CCCc2ccccc21 the ratio percent of control was 76.7% (active). For O=C(NCCc1ccccc1)c1ccc2c(c1)N(Cc1ccccc1)CCS2, the ratio percent of control was 108% (active). In the case of S=C(Nc1cccc(Br)c1)N1CCn2cccc2C1c1cccnc1 (configuration not stated), the ratio percent of control is reported as 79.7% (active). For CC(Oc1cccc(NC(=O)c2cccs2)c1)C(=O)c1ccccc1 (configuration not stated), the ratio percent of control was 103% (active). CSc1cccc(NC(=S)N(C(C)C)C(C)c2ccccn2)c1 (configuration not stated) was tested, and the ratio percent of control was 98.3% (active). In the case of CCCCCCCCCCOC(=O)Cn1c(COc2cccc(OC)c2)[n+](C)c2ccccc21, the ratio percent of control is reported as 119% (active). N/C(Cc1ccc([N+](=O)[O-])cc1)=N\OC(=O)COc1ccc2ccccc2c1 was tested, and the ratio percent of control was 112% (active). C=CCSc1nsc(NC(=O)Nc2cccc(C(C)=O)c2)n1 was tested, and the ratio percent of control was 109% (active). In the case of COc1ccccc1N1CCN(/N=C\C(Br)=C\c2ccccc2)CC1, the ratio percent of control is reported as 89.7% (active). In the case of CS/C(=C\C(=O)c1ccco1)Nc1ccccc1Cl, the ratio percent of control is reported as 95% (active). For FC(F)(F)c1cc(-c2ccco2)nc(NCc2ccc(Cl)cc2)n1, the ratio percent of control was 126% (active). For Oc1ccc(/C=N/Nc2nc(-c3ccccc3F)nc3ccccc23)c(O)c1, the ratio percent of control was 93.3% (active). For C=CCN(C(=O)c1cc(C)cc(C)c1)C1(C(=O)Nc2ccccc2)CCN(C(C)C)CC1, the ratio percent of control was 93% (active). For COc1cccc(CNc2nc(C(F)(F)F)nc3ccccc23)c1, the ratio percent of control was 125% (active). For COc1cc(Cl)c(S(=O)(=O)N2CCN(Cc3ccc4c(c3)OCO4)CC2)cc1Cl, the ratio percent of control was 107% (active). COc1ccc(Nc2ncnc3sc(-c4ccccc4)cc23)c(OC)c1 was tested, and the ratio percent of control was 112% (active). For Cc1cccc(-c2nc3ccc(C(=O)NCCN4CCN(C)CC4)cc3nc2-c2cccc(C)c2)c1, the ratio percent of control was 106% (active). With COc1ccc2c(c1)C(c1cccs1)=NNC(c1cccnc1)=N2 the ratio percent of control was 73.3% (active). In the case of Clc1cccc(-c2nc(NCC3CCCO3)c3ccccc3n2)c1 (configuration not stated), the ratio percent of control is reported as 130% (active). O=C(Nn1c(SCc2ccc([N+](=O)[O-])cc2)nc2ccccc2c1=O)c1ccc(F)cc1 was tested, and the ratio percent of control was 139% (active). For COc1cc(C(=O)Nc2oc(-c3ccccc3)c(-c3ccccc3)c2C#N)cc(OC)c1OC, the ratio percent of control was 119% (active). For CC(=O)c1ccccc1OCc1ccc(C(=O)c2ccccc2)cc1, the ratio percent of control was 121% (active). With CC(C)c1ccccc1OCC(O)CN(CC(O)COc1cccc2ccccc12)C(C)C (configuration not stated) the ratio percent of control was 119% (active). With COc1ccc(Cl)cc1NC(=O)C(C)N1CCc2ccccc21 (configuration not stated) the ratio percent of control was 96.3% (active). In the case of CCOc1ccc(C2c3[nH]c4ccccc4c3CCN2Cc2cccn2-c2ncccn2)cc1 (configuration not stated), the ratio percent of control is reported as 117% (active). Cc1nc(N2CCN(c3ccccn3)CC2)c2c(C)c(C(=O)Nc3ccc(F)cc3)sc2n1 was tested, and the ratio percent of control was 125% (active). In the case of COC(=O)c1ccc(COC(=O)C2CCN(S(=O)(=O)c3c(Cl)cccc3Cl)CC2)o1, the ratio percent of control is reported as 85.3% (active). N#Cc1cccc(NC(=O)COC(=O)c2ccccc2C(=O)c2ccc(Cl)c([N+](=O)[O-])c2)c1 was tested, and the ratio percent of control was 135% (active). Cc1cccc(C(=O)Nc2ccccc2N2CCN(c3ccc(F)cc3)CC2)c1 was tested, and the ratio percent of control was 119% (active). COc1cccc(C(=O)NCCSc2ccc(Br)cc2)c1 was tested, and the ratio percent of control was 92.3% (active). In the case of Cc1cccc(C)c1N1CCN(S(=O)(=O)N2CCCCC2)CC1, the ratio percent of control is reported as 122% (active). With CCOc1ccccc1Oc1cn[nH]c1-c1ccc(OC)cc1O the ratio percent of control was 114% (active). With CCc1nc(SCC(=O)NNC(=O)c2ccc(C)cc2)c2ccccc2n1 the ratio percent of control was 78% (active). For CCn1ncc(Br)c1C(=O)Nc1cc(C)ccc1F, the ratio percent of control was 87.3% (active). COc1ccc(CCNC(=O)c2ccccc2OCc2ccccc2)cc1 was tested, and the ratio percent of control was 101% (active). For COc1ccc(C2Nc3ccccc3C(=O)N2Cc2ccccc2)cc1Cn1nnc2ccccc21 (configuration not stated), the ratio percent of control was 110% (active). For O=C(CC1NCCc2ccccc21)Nc1cccc(Cl)c1 (configuration not stated), the ratio percent of control was 115% (active). COc1cccc(NC(=S)N(CCc2c(C)[nH]c3ccccc23)Cc2ccco2)c1 was tested, and the ratio percent of control was 113% (active). For COc1ccc(C(C)=O)cc1COc1ccc(Cl)c(C)c1, the ratio percent of control was 117% (active). Cc1ccc(NC(=S)N2CCCC(c3ccccc3)=N2)cc1 was tested, and the ratio percent of control was 97.7% (active). With COC(=O)C1=C(C)N(C(C)c2ccccc2)C(=O)/C1=C\c1ccco1 (configuration not stated) the ratio percent of control was 105% (active).
